# The list is not random: actives were taken first. Their share in the collection is about 1.4%.
# EBNA-1 inh = blocks EBNA-1 binding to DNA | 300,000 tested, 0.34% active | inhibition, % at 14.8 µM | EBNA-1 DNA binding, fluorescence polarization; in the data active = inhibition above about 28%
# LYPLA2 inh = LYPLA2 (human) inhibition in PME1 counter-screen; O95372; recombinant LYPLA2, FP-Rh probe fluorescence polarization; inhibition, % at 5.9 µM; 320,000 tested, 0.38% active; AID 2177;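 active = inhibition above the screen-wide mean plus 3 SD, limit set per campaign, cut at about 26% in these data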
# ZTA DNA inh = blocks Epstein-Barr virus ZTA, an EBNA-1 counter-screen; ZTA-DNA binding, fluorescence polarization; inhibition, % at 11 µM; AID 2234; P03206; 320,000 tested, 0.15% active; in the data active = inhibition above about 33%
# Target sequence (P03206 whole entry, looked up): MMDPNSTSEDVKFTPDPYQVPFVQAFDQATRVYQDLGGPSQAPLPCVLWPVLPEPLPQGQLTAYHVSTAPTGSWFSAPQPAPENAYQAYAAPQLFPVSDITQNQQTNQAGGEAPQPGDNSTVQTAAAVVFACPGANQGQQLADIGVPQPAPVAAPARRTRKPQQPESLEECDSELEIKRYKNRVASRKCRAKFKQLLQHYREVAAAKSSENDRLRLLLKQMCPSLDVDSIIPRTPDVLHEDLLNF
# LYPLA1 inh = counter-screen for PME1 inhibitors: inhibitors of human LYPLA1; O75608; recombinant LYPLA1, FP-Rh probe fluorescence polarization; inhibition, % at 5.9 µM; 320,000 tested, 0.16% active; AID 2174;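 active = inhibition above the mean of all tested compounds plus 3 SD, set per campaign, cut at about 14% in these data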;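 note: inhibitors block serine hydrolase probe labeling of LYPLA1 so polarization falls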
# Target sequence (O75608 whole entry, looked up): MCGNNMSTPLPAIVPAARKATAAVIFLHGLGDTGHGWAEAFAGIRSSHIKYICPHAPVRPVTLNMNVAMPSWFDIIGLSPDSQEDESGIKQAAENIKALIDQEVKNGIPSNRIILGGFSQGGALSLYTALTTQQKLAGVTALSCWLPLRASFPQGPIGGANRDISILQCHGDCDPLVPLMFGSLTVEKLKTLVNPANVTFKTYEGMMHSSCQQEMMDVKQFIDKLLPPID
# LANA-H2B inh = blocks KSHV LANA binding to histone H2A/H2B; AID 2629; cell-free LANA-H2A/H2B peptide, fluorescence polarization; inhibition, % (test concentration not listed); 320,000 tested, 0.6% active; Q9QR71; in the data active = inhibition mostly above about 10%, no sharp cut-off; inactive = mostly below about 6.7%
# Hits are given with their value; n = inactive; x = no result shown; + = active, no number; ! = not active in a repeat.
SMILES,EBNA-1 inh,LYPLA2 inh,ZTA DNA inh,LYPLA1 inh,LANA-H2B inh
COc1ccc(Cn2c(N)c(C#N)c3nc4ccccc4nc32)cc1,n,n,n,n,n
COc1ccc(-c2csc(NC(=O)c3nc(-c4ccccc4)oc3C)n2)cc1,n,n,n,n,n
CCCOC(=O)NC(CC)COC(=O)Nc1cc(C)ccc1C (stereo unspecified),n,n,n,n,46
COc1cc(OC)cc(C(=O)Nc2nnc(SCC(=O)NCc3ccco3)s2)c1,n,n,n,n,39.2
COc1ccc(C(=S)N2CCN(c3ccccc3C)CC2)cc1,n,n,n,n,n
O=C(c1ccc(N2CCN(C(=O)c3ccccc3Br)CC2)cc1)c1cccc(F)c1,n,n,n,n,n
Cc1ccc(S(=O)(=O)/N=c2\ccc(Cl)cn2C(F)F)cc1,n,n,n,n,17.3
CCc1ccc(N2C(=O)CN(Cc3ccccc3)C2=S)cc1,n,n,n,n,n
O=C(Nc1cccs1)Nc1c(F)c(F)cc(F)c1F,n,n,n,n,n
CCC(=O)N1c2ccc(S(=O)(=O)NCCc3ccc(C)cc3)cc2CC1C (stereo unspecified),n,n,n,n,14
Cc1cc(C)c2c(N)c(C(=O)Nc3ccc([N+](=O)[O-])cc3)sc2n1,n,n,n,n,n
COc1ccc(N=C(c2ccccc2)c2c(C)[nH]n(-c3ccccc3)c2=O)c(OC)c1,n,n,n,n,n
CCn1cc(C(=O)OCC(=O)c2cc(C)n(-c3cccc(C(F)(F)F)c3)c2C)c(=O)c2ccc(C)nc21,n,n,n,n,53.6
CCOC(=O)c1c(=O)n(O)c2ccc(OC)cc2[n+]1[O-],n,n,n,n,82
CN(C)C(=O)Oc1ccc[n+](C)c1,n,n,n,n,73.5!
CN1CCN(c2ccc(NC(=O)c3ccc(C(F)(F)F)cc3)cn2)CC1,n,n,n,n,n
COc1cc(OC)c(-c2c3cc(O)c(=O)cc-3oc3cc(O)c(O)cc23)cc1OC,n,n,n,n,n
Cc1ccc([C@H]2C(C(=O)O)=CC[C@@H](c3ccc(C)cc3)N2S(=O)(=O)c2ccc(C)cc2)cc1,x,x,x,x,+
COc1cc(CNCc2ccc(OC)c(OC)c2OC)cc(OC)c1,n,n,n,n,36.8
CSC(=NC#N)N1CCN(c2ccccn2)CC1,n,n,n,n,30
CCOc1ccc(NC(=O)C23CC4CC(C2)CC(c2ccccc2)(C4)C3)cc1,n,n,n,n,14.3
COc1ccc(N/C=C/C(=O)c2cc(OC)c(OC)c(OC)c2)cc1,n,n,n,n,11.5
CN(c1ccccc1)S(=O)(=O)c1cccc(NC(=O)CCNC(=O)c2ccc(Cl)cc2)c1,x,n,n,n,165.3
C[C@]12CCC3c4ccc(OCC(=O)O)cc4CCC3C1CCC2=O (stereo partly specified),n,n,n,n,n
Cc1cccc(N(O)C(=O)Nc2cccc(Cl)c2)c1,x,x,x,x,n
SMILES,EBNA-1 inh,LYPLA2 inh,ZTA DNA inh,LYPLA1 inh,LANA-H2B inh
CCOc1ccc(OCCNC(=O)C(NC(=O)c2c(F)cccc2F)C(C)C)cc1 (stereo unspecified),x,n,n,n,n
COc1ccccc1C(=O)C1Nc2ccccc2-c2nnc(SC)nc2O1 (stereo unspecified),n,n,n,n,20.6
CCN1CCCC(OC(=O)C(c2ccccc2)c2ccccc2)C1 (stereo unspecified),n,n,n,n,n
CCC(=O)N1CCN(c2ccc(NC(=O)COc3ccc(C)cc3C)cc2)CC1,n,n,n,n,n
Cn1cnnc1SCc1ccc(C(=O)N=Nc2c(O)n(Cc3ccc(Cl)cc3)c3ccccc23)cc1,n,26.5,n,n,x
CN(CC(=O)Nc1ccc(F)cc1)C(=O)Cn1cnc2ccc([N+](=O)[O-])cc2c1=O,x,x,x,x,n
COc1ccc(CCNC(=O)c2cc([N+](=O)[O-])ccc2N2CCOCC2)cc1,n,n,n,n,n
O=C(c1ccccc1F)N1CCN(c2ccc([N+](=O)[O-])c(NCC3CCCO3)c2)CC1 (stereo unspecified),n,n,n,n,n
Cc1ccc(OCCn2cc(/C=N/NC(=O)c3ccncc3)c3ccccc32)cc1,n,38.3,n,n,n
CC(C)CC(NC(=O)C(NC(=O)OC(C)(C)C)C(C)C)C(N)=O (stereo unspecified),n,n,n,n,n
CN(CC1COCCO1)C(=O)c1cc(COc2c(F)cccc2F)on1 (stereo unspecified),n,n,n,n,115.5
Cc1cc(NC(=O)c2ccc(Br)o2)ccc1NC(=O)c1ccco1,n,n,n,n,n
O=C(Nc1ccccc1Cl)C1CCCN(S(=O)(=O)c2ccc(F)cc2)C1 (stereo unspecified),n,n,n,n,8.8
CCOCCCn1c(=NC(=O)c2cccs2)c(C#N)cc2c(=O)n3cccc(C)c3nc21,n,n,n,n,27.9
O=C1c2cccc3cccc(c23)C(=O)N1CCN1CCN(CC(O)COc2ccc3ccccc3c2)CC1 (stereo unspecified),n,n,n,n,n
COc1ccc(CCNC(=O)CC2C(=O)NCCN2CC(C)(C)C)cc1 (stereo unspecified),n,n,n,n,n
COc1ccccc1N(Cc1cc(=O)[nH]c2ccccc12)C(C)=O,n,n,n,n,n
CCOP1(=O)OCC2OC(n3cnc4c(N)ncnc43)C(O)C2O1 (stereo unspecified),n,n,n,n,n
OCC[C@@H]1C[C@H](O)[C@@H](O)[C@@]2(CCCCO2)O1,n,n,n,n,n
CCOC(=O)N1CCC(NC(=O)c2cc(C(=O)Nc3ccc(S(=O)(=O)N4CCOCC4)cc3)ccc2CO)CC1,n,n,n,n,17
COc1ccc(N2CCN(C(=O)CCC(=O)N3CC(C)Oc4ccccc43)CC2)cc1 (stereo unspecified),n,n,n,n,n
CC(C)c1onc(C(=O)N2CCCCCC2)c1[N+](=O)[O-],n,n,n,n,33
COc1ccc(OCCn2cc(/C=N/NC(=O)c3ccncc3)c3ccccc32)cc1,n,39.3,n,n,n
CCCN(CC(=O)Nc1ccccc1OC)C(=O)c1cc(-c2ccccc2)nn1-c1ccccc1,x,n,n,n,49
Cc1cc(NC(=O)CSC2=NS(=O)(=O)c3cc(F)ccc3N2)no1,n,n,n,n,n
Cc1cccc(N2CCN(C(=O)CCCn3c(=O)c4cccn4c4cccnc43)CC2)c1C,n,n,n,n,n
CCN(CC)c1ccc2cc(-c3nc4ccccc4[nH]3)c(=O)oc2c1,n,n,n,n,26.9
Cc1cccc(NC(=O)CSCC(=O)NNC(=O)c2ccoc2C)c1,n,n,n,n,n
CCN(CC)C(=O)c1ccc(S(=O)(=O)c2ccccc2)cc1,n,n,n,n,+
COc1cc(N=C2C(=O)N3c4c(cccc42)C(C)=CC3(C)C)cc(OC)c1,n,n,n,n,n

# Compound activity (PubChem BioAssay)
